Screens (PubChem)
Sampled rows, rich in hits. Any-hit rate of the full collection: about 10%.
VDR inh = vitamin D3 receptor (human) inhibition | VDR-SRC2-3 peptide fluorescence polarization, 2 h | 400,000 tested, 0.93% active | Potency, µM, for inactives: max response, negative = inhibition, most hits filed as inhibitors; further: potency means the concentration at half of the fitted maximal effect
Target sequence (P11473 whole entry, looked up): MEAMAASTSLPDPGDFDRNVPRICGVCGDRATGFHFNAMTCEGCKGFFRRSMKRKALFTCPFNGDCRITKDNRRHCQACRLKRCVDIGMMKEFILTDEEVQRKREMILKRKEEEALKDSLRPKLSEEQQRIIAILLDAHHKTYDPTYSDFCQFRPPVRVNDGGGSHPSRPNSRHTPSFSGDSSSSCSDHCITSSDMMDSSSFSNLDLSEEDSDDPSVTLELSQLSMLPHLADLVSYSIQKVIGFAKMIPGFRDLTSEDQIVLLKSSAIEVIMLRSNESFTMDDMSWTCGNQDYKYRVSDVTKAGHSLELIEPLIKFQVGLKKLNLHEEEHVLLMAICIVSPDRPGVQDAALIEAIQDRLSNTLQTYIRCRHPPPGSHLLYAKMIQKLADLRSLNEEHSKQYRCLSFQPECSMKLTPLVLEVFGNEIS
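Fluorescence polarization assay of small-molecule disruption of VDR binding to coregulator peptide SRC2-3. Compounds and controls pin-transferred, then read after 2 h incubation at ambient room temperature.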
G9a block = G9a (human) methyltransferase inhibition; 350,000 tested, 8.8% active; G9a H3K9 monomethylation, AlphaScreen, 2 h; Q96KQ7; Potency, µM (highest dose often 102 µM), for the others: at the highest dose activity, negative = inhibition, actives largely listed as inhibitors; further: potency means the concentration at half of the fitted maximal effect; nearly all actives have a fitted effect of over 75% in size
Target sequence (Q96KQ7 913-1193 limits assumed): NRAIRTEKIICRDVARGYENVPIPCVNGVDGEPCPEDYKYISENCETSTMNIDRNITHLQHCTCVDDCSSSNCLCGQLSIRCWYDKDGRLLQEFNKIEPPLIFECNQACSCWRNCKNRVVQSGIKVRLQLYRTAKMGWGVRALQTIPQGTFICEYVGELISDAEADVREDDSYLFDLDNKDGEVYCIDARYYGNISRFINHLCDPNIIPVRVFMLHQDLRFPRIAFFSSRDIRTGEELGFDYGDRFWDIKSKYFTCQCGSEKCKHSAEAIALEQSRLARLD
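Using a bead-based AlphaScreen, monomethylated H3K9 product from 2 h room-temperature reactions (G9a 20 nM, peptide 500 nM, SAM 20 uM) was detected with 0.5 ug/mL rabbit anti-H3K9me1 antibody.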
CCT chaperon mod = modulators of cytosolic chaperonin (CCT/TRiC) activity | purified chaperonin ATPase assay, HTRF ADP detection, 30 min | 360,000 tested, 0.3% active | AID 651819 | activity change, % (test concentration not listed), hits read low; in the data active means activity change below about -30%
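First, chaperonin was dispensed at 40 nM or 20 nM final depending on batch activity. Next, compounds were pinned at 76 uM and ATP added at 10 uM. After 30 min at 37 °C, ADP detection reagents ran 30 min at ambient temperature.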
PLK1 PBD block = PLK1 (human) polo-box domain binding inhibition; Potency, µM, without a hit: max response, negative = inhibition, hits mostly inhibitors; Plk1 PBD binding of FITC phosphopeptide, fluorescence polarization; 360,000 tested, 2.8% active; AID 720504; P53350; further: potency means the concentration at half of the fitted maximal effect; series mostly up to about 57 µM; nearly all actives have a fitted effect of over 65% in size
Sfp inh = blocks B. subtilis Sfp PPTase activity; Q9F4F7; Biochemical Sfp PPTase activity, qHTS; Potency, µM, inactives show largest response in the series, negative = inhibition, most hits filed as inhibitors; 310,000 tested, 3.5% active; AID 1490;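 further: the enzyme is Sfp with the accession as filed and its product quenches rhodamine fluorescence; potency means the concentration at half of the fitted maximal effect; 0% = enzyme reaction without inhibitor and -100% = no enzyme wells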
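Reaction rates are the 30-min fluorescence difference (ex 525, em 598 nm) in wells containing 15 nM Sfp, 5 uM rhodamine-CoA and 12.5 uM BHQ-2-YbbR at pH 7.6 with 10 mM MgCl2.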
MmCpn inh = blocks the Methanococcus maripaludis chaperonin Mm-Cpn; AID 504842; purified Mm-Cpn ATPase, ADP Transcreener TR-FRET; Potency, µM (titrated, usually from 76.9 µM), for the others: at the top dose activity, negative = inhibition, most hits filed as inhibitors; 330,000 tested, 0.031% active; further: potency means the concentration at half of the fitted maximal effect; nearly all actives have a fitted effect of over 80% in size
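Reaction buffer contained 30 mM Tris pH 7.4, 100 mM KCl, 5 mM MgCl2 and 1 mM DTT. Mm-CPN (25 nM final) hydrolysed 10 uM ATP over 30 min at 37°C; ADP was read by HTRF.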
* hit, by the source's call; ? = inconclusive; . = no result shown; ! = not active in a repeat; [ ] = dose if it differs, or a comment. Unless noted, the call rests on the fitted dose curve; in most records, active means well fitted curve in the direction sought with a large enough effect; inconclusive means small, poorly fitted or top-dose-only effect, or another doubt; inactive means no such curve, though single readings can be large; an effect the other way counts as inactive or inconclusive. Unless noted, on the % scale 0 is the no-effect control and ±100 the full control effect.

SMILES	VDR inh	G9a block	CCT chaperon mod	PLK1 PBD block	Sfp inh	MmCpn inh
COc1cc(/C=C2\SC(=Nc3ccccc3)N(CCc3c[nH]c4ccccc34)C2=O)ccc1OC(C)C(=O)O (configuration not stated)	?	6.3µM*	-7	?	-27%	0%
Cc1cc(C)c2nc(NNC(=O)c3cc(=O)c4ccccc4o3)sc2c1	40µM*	8.9µM*	1	-26%	18µM*	3%
COc1ccc(C(=O)N2CCC3(CC2)CCN(c2ccccc2)CC3)cc1	-17%	-8%[12.7 µM]	.	.	12%	.
CCCC(C)c1nnc(NC(=O)CN2C(=O)c3ccccc3C2=O)s1 (configuration not stated)	-16%	7.9µM*	2	27µM*	45µM*	3%
Cc1ccc(NC(=O)c2ccc(C)c(S(=O)(=O)N3CCCCCC3)c2)cc1	9%	9%[59 µM]	.	.	.	.
CCc1ccc(-n2nc(C)c3c(C)cc(=O)n(CC(=O)Nc4ccccc4C(=O)OC)c32)cc1	14%	10%[59 µM]	.	.	.	.
O=C(N/N=C/c1ccc(O)cc1)c1cc(C23CC4CC(CC(C4)C2)C3)[nH]n1	-8%	-2%	-3	1%	6%	1%
CCCNC(=O)N1CCN(S(=O)(=O)c2ccc3c(ccn3C)c2)CC1	-7%	10%[59 µM]	.	.	.	.
Nc1nc(N)c(S(=O)(=O)c2ccccc2)c(Nc2ccc(F)cc2)n1	-19%	-7%[59 µM]	.	.	.	.
Cc1ccc(NC(=S)c2nc3ccccc3s2)cc1	4%	22µM*	0	-15%	14%	-1%
Cc1cccc2nc(=S)n(C(=O)c3ccco3)n12	-15%	7%[2.33 µM]	1	-19%	16µM*	0%
COc1ccccc1C(=O)Nc1ccc2oc(-c3ccc(F)cc3)nc2c1	13%	-6%[12.7 µM]	1	-9%	50µM*	0%
COc1ccc(-n2c(SCC(=O)Nc3nnc(C)s3)nc3c([nH]c4ccccc43)c2=O)cc1	7%	-1%[59 µM]	.	.	.	.
O=C1CC(c2cccc(F)c2)c2c(c3ccccc3[nH]c2=O)O1 (configuration not stated)	-4%	?	-8	-9%	6.3µM*	2%
CCOC(=O)C1CCCN(C(=O)CSc2ccc(NC(C)=O)cc2)C1 (configuration not stated)	-25%	35µM*	-1	21µM*	6%	-2%
CCc1nnc(NS(=O)(=O)c2ccc(NC(=S)NC(=O)/C=C/c3ccc(C(C)C)cc3)cc2)s1	-9%	18%[0.501 µM]	-3	21µM*	?	2%
CCCCc1c(O)n(-c2ccccc2)[nH]c1=O	-3%	11µM*	.	.	-18%	.
OC[C@H](O)[C@H](O)[C@@H](O)[C@@H](O)[C@@H]1SC(c2ccccc2)=NN1c1ccccc1	22µM*	11µM*	1	?	-4%	-2%
CCOC(=O)c1ccc(N2CCN(c3cc(Cl)ccc3C)CC2)c(NC(=O)Nc2cccc(OC)c2)c1	14%	0%[59 µM]	.	.	.	.
COCC(C)n1c(-c2ccc3c(c2)NC(=O)CO3)csc1=Nc1ccc(OC(F)F)cc1 (configuration not stated)	2%	-4%[12.7 µM]	-3	2%	2%	2%
CCCCNc1nc(Oc2ccc(OCC)nn2)nc(N2CCOCC2)n1	8%	-3%[59 µM]	.	.	.	.
COc1ccc(-c2oc3ccc(N4CCOCC4)cc3c2/C=C/c2ccc(OC)c(OC)c2)cc1	-4%	50µM*	2	-11%	-23%	-1%
Cc1c(NS(=O)(=O)c2ccc(Br)cc2)c(=O)n(-c2ccccc2)n1C	-12%	13%	1	-7%	4%	2%
C/C(CC(C)C)=N/Nc1ccc([N+](=O)[O-])cc1[N+](=O)[O-]	?	11µM*	-3	-3%	-16%	0%
CCC(=O)N1CCc2cc(S(=O)(=O)NC(Cc3ccccc3)C(=O)Nc3ccc(C)cc3)ccc21 (configuration not stated)	-13%	-3%[59 µM]	.	.	.	.
SMILES	VDR inh	G9a block	CCT chaperon mod	PLK1 PBD block	Sfp inh	MmCpn inh
CC(=C/C(=O)O)/C=C/c1ccco1	-8%	40µM*	0	-29%	?	-4%
Cc1ccc(S(=O)(=O)N[C@H](C(=O)Oc2ccc3c(C(F)(F)F)cc(=O)oc3c2)c2ccccc2)cc1	?	3.5µM*	-1	?	-21%	-4%
COc1ccccc1N=C(C)C1=C(O)CSC1=O	-6%	?	-2	-6%	-23%	1%
Cc1noc(C)c1CSCC(=O)Nc1cc(C(F)(F)F)ccc1N1CCCCC1	-1%	40µM*	2	-3%	.	2%
CSc1nc(-c2ccccc2)nn1S(=O)(=O)c1ccccc1	14%	?	-50*	-4%	-3%	2%
O=c1cc(N2CCCCC2)c(-c2ccccc2)nn1Cc1c(Cl)cccc1Cl	-18%	.	2	27µM*	?	-1%
COC(=O)NC(c1ccccc1)C(C(=O)OC)C(=O)OC (configuration not stated)	.	.	.	.	6%	.
Cc1ccc(CN(C(=O)c2ccc(C(C)(C)C)cc2)c2ccccn2)o1	-3%	3%[59 µM]	.	.	.	.
CCc1cc2c(nc1CC)CCN(CC/C(C)=N/OC[C@@H](O)COCc1ccco1)C2	.	.	.	.	1%	.
CCCCNC(=O)c1cc2c(=O)n3cccc(C)c3nc2n1C	.	2%	.	.	16%	3%
CCSc1ncc(/C=N/Nc2ccccc2)n1C	-13%	11µM*	2	7.5µM*	-1%	-1%
NC(N)=NC(=O)c1nc(Cl)c(N2CCCCCC2)nc1N	0%	50µM*!	-2	-4%	23%	-1%
CCN(C(=O)CSc1nc2cc(S(=O)(=O)N(CC)CC)ccc2o1)C1CCS(=O)(=O)C1 (configuration not stated)	?	.	-1	21µM*	18µM*	-4%
COc1cc(NC(=O)N2CCC(CN3CCCCCC3)CC2)cc(OC)c1OC	14%	-43%[59 µM]	.	.	.	.
Cc1ccc(/C=C/C2=Cc3c(sc(NC(=O)CSc4n[nH]c(N)n4)c3C#N)C(C)(C)C2)o1	.	8.9µM*	.	.	2.5µM*	0%
CCN(CC)S(=O)(=O)c1cc(C(=O)Nc2cc(Cl)ccc2N2CCN(C)CC2)ccc1Cl	11%	45µM*	1	-2%	50µM*	1%
COc1ccc(-c2nc(C)c(CCNC(=O)C(=O)Nc3cc(C)cc(C)c3)s2)cc1OC	-3%	9%[59 µM]	.	.	.	.
CCOC(=O)c1c(S(=O)(=O)N2CCC(C(=O)NCc3ccc(F)cc3)CC2)c(C)n(C)c1C	11%	2%[59 µM]	.	.	.	.
CC(C)(C)C1CCc2c(sc(NC(=O)c3ccccc3F)c2C(=O)NCc2ccco2)C1 (configuration not stated)	-22%	7%[59 µM]	.	.	.	.
Nc1nc(SCC(=O)N2CCN(c3ccccc3)CC2)n[nH]1	20%	40µM*	1	-1%	4%	4%
Cc1[nH]c2ccc(-c3nnc(SCC(=O)c4ccc(F)cc4)o3)cc2c1C	-5%	?	-5	-12%	3%	1%
CCCCCNC(=O)c1ccc2c(=O)n(CCCN3CCCC3=O)c(=S)[nH]c2c1	-8%	6.3µM*	-1	-10%	-14%	1%
COCCCn1c(Cc2csc(Nc3ccccc3)n2)nnc1SCC(N)=O	8%	6.3µM*	1	?	32µM*	-1%
CCOC(=O)C1CCCN(C(=O)c2ccc(NC(=O)c3nsc4ccccc34)cc2)C1 (configuration not stated)	5%	-35%[59 µM]	.	.	.	.
O=C(NCc1ccccn1)C(=O)N/N=C/c1ccccc1O	16%	48%[59 µM]	-1	-10%	4%	-1%
